D2 ag-1 – activates the human D2 dopamine receptor. P14416. HEK293 T-REx D2 cells, calcium flux agonist mode. activation, % at 2 µM. 340,000 tested, 0.53% active;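 active = activation over 3 SD above normal in the single-dose calcium agonist read, cut at about 30% in these data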; note: 0% is about no effect
Target sequence (P14416 whole entry, looked up): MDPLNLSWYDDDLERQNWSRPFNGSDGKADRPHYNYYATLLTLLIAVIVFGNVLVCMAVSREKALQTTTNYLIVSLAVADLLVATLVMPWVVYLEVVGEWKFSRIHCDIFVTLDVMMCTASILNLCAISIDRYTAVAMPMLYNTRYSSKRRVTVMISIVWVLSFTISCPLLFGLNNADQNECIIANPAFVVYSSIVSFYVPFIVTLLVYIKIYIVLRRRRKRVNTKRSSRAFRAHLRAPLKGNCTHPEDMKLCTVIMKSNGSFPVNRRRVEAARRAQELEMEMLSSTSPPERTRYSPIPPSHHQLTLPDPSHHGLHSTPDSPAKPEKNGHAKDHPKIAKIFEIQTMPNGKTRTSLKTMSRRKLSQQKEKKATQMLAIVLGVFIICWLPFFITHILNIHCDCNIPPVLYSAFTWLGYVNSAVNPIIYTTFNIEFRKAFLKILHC
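Tetracycline-induced HEK293 T-REx cells with force-coupled D2 receptor, plated overnight at 30 C, loaded with no-wash calcium dye. After a 10 s baseline, compound was pin-added and calcium flux read kinetically for 180 s; calcium rises flagged agonists.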
D2 PAM-1 – positive allosteric modulators of human D2 dopamine receptor. P14416. HEK293 T-REx D2, calcium flux, EC20 dopamine potentiation. potentiation, % at 10 µM. 340,000 tested, 0.34% active;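 active = potentiation over 3 SD above the plate norm, cut at about 30% in these data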; note: 0% is about no effect
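Tetracycline-induced HEK293 T-REx cells force-coupled to calcium signalling expressed D2; compounds were pin-added after a 10 s baseline, read kinetically 180 s, then an EC20 dopamine challenge followed with a further 180 s calcium read.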
D2 ag-2 – activates the human D2 dopamine receptor | P14416 | DiscoveRx PathHunter D2 beta-arrestin, luminescence, 90 min; 100% = 57 uM dopamine signal | activation, % (concentration not given with the values) | 360,000 tested, 0.084% active; in the data active = activation above about 40%; inconclusive = between about 15% and that limit
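Agonist mode: compounds alone added to overnight-plated D2 PathHunter cells for 90 min at 37 C, with 57 uM final dopamine (EC100) defining full response. Beta-arrestin recruitment detected by chemiluminescent reagent, read after 1 h at ambient temperature.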
D2 antag – D2 dopamine receptor (human) antagonism; 340,000 tested, 2% active; P14416; HEK293 TREx D2 cells, calcium flux, dopamine EC80; inhibition, % at 10 µM; in the data active = inhibition above about 30%; inactive = below that, where a call was filed; note: 0% is about no effect
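Antagonism is scored as inhibition of an EC80 dopamine-evoked calcium signal in a force-coupled, tetracycline-inducible HEK293 T-REx D2 line, with compound present 180 s before agonist.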
D2 PAM-2 – positive allosteric modulators of human D2 dopamine receptor | potentiation, % (no concentration beside the values) | P14416 | DiscoveRx D2 beta-arrestin cells, luminescence, 90 min; 100% = 57 uM dopamine signal | 360,000 tested, 0.23% active; in the data active = potentiation above about 50%; inconclusive = mostly about 30% to 49%
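PathHunter beta-arrestin assay in DiscoveRx D2 cells. Compounds were added with an EC20 of dopamine (50 nM final) for 90 min at 37 deg C. Luminescence was read 1 h after detection reagent, with 57 uM dopamine as the EC100 control.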
Active calls of the source: *; ? = inconclusive; . = no result given. Most compounds without a hit are left out; they make up all but 2.4% or so of the library.

SMILES	D2 ag-1	D2 PAM-1	D2 ag-2	D2 antag	D2 PAM-2
Cc1ccc(C)c(CN2CCCNC2=O)c1	2	7	-3	31*	-8
CC(C)CN(CCCNC(=O)CC1Oc2ccccc2NC1=O)CC(C)C (stereo unspecified)	0	-6	3	22	4
O=C(CSc1ncnc2nc[nH]c12)c1ccc(Cl)cc1	2	3	6	14	-1
COc1cc2nc(SCc3cccc(Cl)c3)n3nc(CCn4nc(C)cc4C)nc3c2cc1OC	0	3	.	.	.
COc1ccc(CCNCC(=O)Nc2c(C)cc(C)cc2C)cc1OC	-1	8	6	45*	-3
COc1cc(OC)c(OC)cc1CN1CCCC(C(=O)c2sccc2C)C1 (stereo unspecified)	-1	-20	-5	5	-7
COc1ccc(S(=O)(=O)N2CC(=O)Nc3ccccc32)cc1Cl	0	60*	-4	5	-1
O=[N+]([O-])c1ccccc1OCC(O)CN1CCN(CC(O)COc2ccccc2[N+](=O)[O-])CC1 (stereo unspecified)	1	-22	-2	92*	-65
CC1CCc2c(sc(NC(=O)c3cc(-c4cccc(Cl)c4)on3)c2C(N)=O)C1 (stereo unspecified)	0	-10	.	.	.
Cc1cc(CN2CCC(n3nccc3NC(=O)c3ccccc3Cl)CC2)cc(C)c1O	1	-19	-3	55*	-20
Cc1nn(C(=O)c2cccc(F)c2)c(C)c1S(=O)(=O)N1CCCCCC1	0	13	.	.	.
O=C(NC1CCN(Cc2ccccc2)CC1)C(NS(=O)(=O)c1cccc2nsnc12)c1ccccc1 (stereo unspecified)	-1	-18	0	35*	-11
Cc1cccc(N2CCN(C(=O)c3cc4ccc5cccnc5c4[nH]3)CC2C)c1 (stereo unspecified)	0	5	.	.	.
Cc1ccc(S(=O)(=O)N(C)C)cc1NC(=O)CSc1ncc(C(F)(F)F)cc1Cl	1	-39	1	37*	-6
COc1ccc(CNC(=O)Cn2ncn3nc(-c4cccs4)cc3c2=O)cc1	0	-24	.	.	.
COc1cccc(OCC(O)CN2CCOCC2)c1 (stereo unspecified)	-1	11	2	1	-21
Cn1cnc(S(=O)(=O)N2CCCC(C(=O)NCc3ccccc3)C2)c1 (stereo unspecified)	.	0	.	.	.
COc1cc(C(=O)Nc2ccccc2N2CCCCC2)cc(OC)c1OC	-1	-9	-2	0	-2
O=C(Nc1ccc(OC(F)(F)F)cc1)c1ccc2nc[nH]c2c1	1	-9	4	62*	13
Cc1ccc(-c2nnc(SCC(=O)c3ccc(Cl)cc3)n2-c2ccccc2)cc1	1	5	.	.	.
O=C(NC1=NCCS1)c1cc(-c2cccnc2)nc2ccccc12	1	-2	-2	33*	0
Cc1ccc(C(=O)CN(C(=O)c2ccc(Cl)cc2)N2C(=O)CCC2=O)cc1	-1	-21	-5	31*	-49
O=C(NCc1nnc(SCC(=O)N2CCCC2)o1)c1c(F)cccc1F	2	-8	-3	32*	16
CCCOc1ccc(OC(=O)c2cn(-c3ccc(OC)cc3)c(=O)c3ccccc23)cc1	.	-5	.	.	.
Cc1ccc[n+](C(C)C(=O)Nc2ccc(C)c([N+](=O)[O-])c2)c1 (stereo unspecified)	3	-17	-3	43*	-36
SMILES	D2 ag-1	D2 PAM-1	D2 ag-2	D2 antag	D2 PAM-2
CCCN1C(=O)c2cccc3c(N4CCCCC4)ccc(c23)C1=O	9	-2	1	-7	-8
Nc1nnc(SCC(=O)Nc2cc(C(F)(F)F)ccc2N2CCOCC2)s1	0	2	-2	87*	-9
COc1ccc(C(=O)NCCCn2ccnc2)cc1	0	2	-2	-7	21
COc1ccc(N2CCC(CNC(=O)Nc3cccc(OC)c3)C2)cc1 (stereo unspecified)	0	-1	-3	57*	-5
CC(C)NC(=O)C1(c2ccccc2)CCOCC1	1	35*	-3	-26	-16
COc1ccc(C(CNC(=O)c2oc3ccccc3c2C)N2CCCC2)cc1 (stereo unspecified)	1	-28	-4	76*	-35
Cc1cc(C)cc(NC(=S)NC2CC3CCC(C2)N3Cc2ccco2)c1 (stereo unspecified)	0	-15	-9	46*	-23
Cc1cccc(C)c1Nc1nnc(SCC(=O)NC2CCS(=O)(=O)C2)s1 (stereo unspecified)	1	-13	3	27	6
Cc1cc(C)cc(NC(=O)C2CCCN(C(=O)c3cnn(-c4ccccc4)c3-n3cccc3)C2)c1 (stereo unspecified)	1	-7	.	.	.
O=C(NCC1CCCO1)c1cccc(Br)c1 (stereo unspecified)	0	-4	0	-13	2
Cc1ccc(C(C)C)c(OCc2nn(CC(=O)c3ccc(Cl)cc3)c3[n+]2CCCCC3)c1	1	-28	-12	33*	-23
CCc1ccc(S(=O)(=O)Nc2ccc3c(c2)n(C)c(=O)c(=O)n3C)cc1	0	-11	.	.	.
CCOC(=O)c1ccc(N2CCN(c3ccccc3F)CC2)c(NC(=O)Nc2ccc(Cl)c(Cl)c2)c1	-1	12	.	.	.
COc1ccc(C)cc1S(=O)(=O)NCCC1=CCCCC1	1	7	-3	18	-17
Cc1nc2sc(C(c3ccco3)N3CCN(C(c4ccccc4)c4ccccc4)CC3)c(O)n2n1 (stereo unspecified)	1	33*	-4	-5	-6
CCN1C(=O)[C@H]2[C@@H](c3ccc(-c4ccc(C(C)=O)cc4)c(OC)c3)N[C@@](Cc3ccccc3)(C(=O)OC)[C@H]2C1=O	0	7	1	32*	-3
COC(=O)c1cc(C(=O)c2ccc(Cl)cc2Cl)cn1C	1	38*	-1	1	10
Cc1ccc(C(=O)NCCn2cc(SCC(=O)Nc3cc(C)on3)c3ccccc32)cc1	-1	-26	4	32*	1
COc1cc(NC(=O)Cn2ccc3ccccc3c2=O)cc(OC)c1OC	.	16	.	.	.
Cc1ccc(NC(=O)CCCN2C(=O)COc3ccc(C)cc32)c(Cl)c1	-1	4	.	.	.
Cc1ccc(C(=O)NC2CCCC2)cc1S(=O)(=O)N1CCCCC1	-1	-2	6	32*	-13
O=C1C2CCCN2C(=O)N1CCCCN1CCN(c2ccc(F)cc2)CC1 (stereo unspecified)	12	-20	0	40*	-23
COc1ccc(Cl)cc1NC(=O)CSc1nc(-c2ccccc2)c2ccccc2n1	1	16	.	.	.
COc1ccc(C)cc1NC(=O)c1nnn(-c2c(C)cccc2C)c1C	1	2	.	.	.
COc1cc(OC)cc(C(=O)OCC(=O)N2CCCC2)c1	-5	-12	-3	12	3
O=C1c2ccccc2-c2onc3ccc(N4CCCC4)c1c23	19	-18	4	13	-1
Cc1cc(C(=O)OCC(=O)Nc2cc(S(=O)(=O)N(C)C)ccc2C)c2ccccc2n1	2	-24	-2	37*	-15
Cc1ccc(NC(=O)Cn2nnc(C(=O)NCCc3ccccc3)c2N)cc1	0	0	.	.	.
COc1ccc(NC(=O)N2CCCCCC2)c(OC)c1	0	-2	-1	-7	-13
